Screens from PubChem.
rCAG binder-1 = binders of r(CAG) RNA repeats, primary screen, biochemical, fluorescence; r(CAG) RNA repeat, TO-PRO-1 dye displacement fluorescence; inhibition, % at 3 µM; actives 1.3% (n = 370,000);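 active = inhibition above the plate cutoff, the mean of all test compounds on that plate plus 3 SD, cut at about 35% in these data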;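 note: higher means more dye released from RNA so lower well fluorescence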
EBNA-1 inhibitor = EBNA-1 DNA-binding inhibitors, primary screen, biochemical, fluorescence polarization | actives 0.34% (n = 300,000) | AID 1950, 2009 | inhibition, % at 14.8 µM; in the data active = inhibition above about 28%
ZTA counter = counter-screen for EBNA-1 inhibitors: inhibitors of Epstein-Barr virus ZTA | ZTA-DNA binding, fluorescence polarization | actives 0.15% (n = 320,000) | inhibition, % at 11 µM | P03206; in the data active = inhibition above about 33%
Target sequence (P03206 whole entry, looked up): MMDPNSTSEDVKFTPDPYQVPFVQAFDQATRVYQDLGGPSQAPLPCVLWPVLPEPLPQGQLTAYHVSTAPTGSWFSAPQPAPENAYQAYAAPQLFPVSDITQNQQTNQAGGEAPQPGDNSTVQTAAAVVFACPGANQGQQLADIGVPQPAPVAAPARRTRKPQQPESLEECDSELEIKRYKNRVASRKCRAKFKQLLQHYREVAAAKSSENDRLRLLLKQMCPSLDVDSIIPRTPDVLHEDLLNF
PAFAH1B2 inh = PAFAH1B2 enzyme inhibitors, primary screen, biochemical, fluorescence polarization, human; Platelet-activating factor acetylhydrolase IB subunit alpha2 (Homo sapiens), P68402; recombinant PAFAH1B2, FP-rhodamine activity probe; inhibition, % at 3.39 µM; actives 1.2% (n = 340,000); AID 492953, 2010;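 active = inhibition above the mean of all tested compounds plus 3 SD, cut at about 24% in these data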
PAFAH1B3 inh = PAFAH1B3 enzyme inhibitors, primary screen, biochemical, fluorescence polarization, human | inhibition, % at 3.39 µM | AID 492972, 2010 | actives 0.28% (n = 340,000) | recombinant PAFAH1B3, FP-rhodamine probe;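 active = inhibition above the screen-wide average of all tested compounds plus 3 SD, cut at about 25% in these data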
PAFAH2 FP inh = PAFAH2 enzyme inhibitors, primary screen, biochemical, fluorescence polarization, human; Platelet-activating factor acetylhydrolase 2, cytoplasmic (Homo sapiens), Q99487; recombinant PAFAH2, FP-rhodamine activity probe; inhibition, % at 3.39 µM; actives 0.99% (n = 340,000);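 active = inhibition above the mean over all tested compounds plus 3 SD, cut at about 30% in these data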;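 note: inhibitors block probe labeling of enzyme so polarization drops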
rCAG bind conf = small molecules binding CAG repeat RNA – biochemical, fluorescence, confirmation. actives 70% (n = 4,300). shares compounds with rCAG binder-1. r(CAG) RNA repeat, TO-PRO-1 dye displacement fluorescence. inhibition, % at 3 µM. AID 652065, 2013;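 active = inhibition above a per-plate cutoff, the mean inhibition of sample wells plus 3 SD, cut at about 35% in these data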;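 note: loss of TO-PRO-1 fluorescence as compound displaces dye from 1x1 AA loop RNA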
DNA CAG counter = displacement of TO-PRO-1 from CAG DNA duplex, counter-screen for rCAG RNA repeat binder project, biochemical, fluorescence, TO-PRO-1 dye, d(CAG) DNA oligo. shares compounds with rCAG binder-1. d(CAG) DNA oligo TO-PRO-1 dye displacement. inhibition, % at 3 µM. actives 94% (n = 4,300);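 active = inhibition above its plate's cutoff, the mean test-well inhibition plus 3 SD, cut at about 4.8% in these data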;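 note: hits displace the dye from DNA and so lower well fluorescence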
dCAG dye DR = inhibitors of DNA CAG/GTC TO-PRO-1 complex, dose response, counter-screen for rCAG RNA repeat binder project, biochemical, fluorescence, TO-PRO-1 dye. shares compounds with rCAG binder-1. DNA CAG/GTC duplex TO-PRO-1 dye displacement fluorescence. IC50, µM. actives 20% (n = 250). AID 686960, 2013; in the data active = IC50 below about 10 µM
dCAG TOPRO ctr = TO-PRO-1 dye complex inhibitors on d(CAG) DNA, dose response, counter-screen, biochemical, fluorescence, late stage. shares compounds with rCAG binder-1. actives 80% (n = 30). AID 720649, 2013. d(CAG) DNA duplex TO-PRO-1 dye displacement. IC50, µM
rCAG binder-2 = molecules binding r(CAG) RNA repeats, late stage dose response, late-stage follow-up, biochemical, fluorescence, dose response, powder samples. shares compounds with rCAG binder-1. r(CAG) RNA TO-PRO-1 dye displacement. IC50, µM. actives 100% (n = 30). AID 720651, 2013
A number is an active result; . = inactive; / = not tested or not shown. Sampled rows, rich in hits. Any-hit rate of the full collection: about 2.9%. Unless noted, the rule behind the calls is not given here.

SMILES	rCAG binder-1	EBNA-1 inhibitor	ZTA counter	PAFAH1B2 inh	PAFAH1B3 inh	PAFAH2 FP inh	rCAG bind conf	DNA CAG counter	others
O=C(CN1C(=O)c2ccccc2C1=O)Nc1ccc2c(c1)OCO2	.	.	.	.	.	.	/	/
CC(C)(C)c1ccc(OCC(=O)Nc2ccc(C(=O)Nc3ccccc3C(=O)O)cc2)cc1	43	.	.	.	.	.	88	67
COc1ccc(OC)c(NC(=O)COC(=O)c2c(C)noc2C)c1	.	/	.	.	.	.	/	/
CC(C(=O)Nc1ccc(C(=O)O)c(O)c1)N1C(=O)/C(=C\c2ccco2)SC1=S (stereo not drawn)	/	.	.	.	.	.	/	/
CCOC(=O)C1=C(C)N=c2sc(=Cc3ccc(OCC(=O)O)cc3)c(=O)n2C1c1ccc(Cl)cc1 (stereo not drawn)	83.2	/	/	/	/	/	58.7	25.6
CCCSc1nnc(NC(=O)CSc2sc3c(O)cc(=O)[nH]c3c2C#N)s1	65	.	.	.	.	37	80	46
O=C1OC(c2cccs2)=N/C1=C\c1ccc(-c2cccc(Cl)c2)o1	49	.	.	.	.	.	40	12	dCAG dye DR=.
CCCC[C@H]1C2CC(OC(=O)Nc3ccccc3OC)C(C2)[C@H]2CCCCN21 (stereo partly drawn)	.	/	/	/	/	/	/	/
COc1ccc(C(=NNc2ccccc2C(=O)O)c2ccc(OC)cc2)cc1	83	.	.	.	.	.	66	26
COCCn1c(=NC(=O)c2cc(-c3cccs3)nc3ccccc23)sc2cc(S(N)(=O)=O)ccc21	35.9	.	.	.	.	.	39.1	18.9
COc1cccc(C(=O)/C=C/Nc2ccc(S(=O)(=O)Nc3ncccn3)cc2)c1	.	.	.	.	.	.	/	/
COC(=O)[C@]12C[C@H](CC(=O)NCc3ccc(C)o3)C(=O)N(Cc3cccc4ccccc34)C1=C[C@H](C1CCCC1)O[C@@H]2C	.	/	/	/	/	/	/	/
CC(C)CSC1=NSC2=NC(=O)/C(=C\c3cccs3)C(=N)N12	71.7	.	.	.	.	.	56.8	21.0	dCAG dye DR=.;dCAG TOPRO ctr=4.26;rCAG binder-2=1.66
COc1ccc(CN(Cc2ccc(C(=O)O)cc2)C(=S)Nc2cc(C)cc(C)c2)cc1OC	.	.	.	.	.	.	/	/
CCCCOc1ccc(C(=O)n2ccc3ccc(-c4ccc5ccn(Cc6ccc(OC)cc6)c5c4)cc32)cc1	.	/	/	/	/	/	/	/
Cc1[nH]n(-c2ccc(Br)cc2)c(=O)c1C=Nc1ccc(S(=O)(=O)Nc2nccs2)cc1	54.0	.	.	.	.	.	80.7	46.9
CN(C)c1ccc(NC(=O)CSc2nnc(-c3ccco3)c(-c3ccco3)n2)cc1	.	.	.	.	.	.	/	/
